Activity calls are given as the source filed them. Rule for the calls: active = hit-call score of the fitted dose curve at least 0.9, where 1 is the maximum; inactive = score below 0.9.

This test is described as follows: BSK_3C_VCAM1: BioMAP Diversity Plus: 3C Assay for Vascular cell adhesion molecule 1 (VCAM1) Biomarker Activity (AID 2282999). The conditions noted are these: BioMAP 3C HUVEC, VCAM1 ELISA, cytokine-stimulated; actives raise or lower the signal. As for the experimental part: BSK_3C is a cell-based, multiplexed-readout assay that uses umbilical vein endothelium, a human vascular primary cell, with measurements taken at 24 hours after chemical dosing in a 96-well plate.BSK_3C_VCAM1 is an assay component measured in the BSK_3C assay. It measures VCAM-1 antibody related to regulation of gene expression using ELISA technology.Data from the assay component BSK_3C_VCAM1 was analyzed into 1 assay endpoint. This assay endpoint, BSK_3C_VCAM1, was analyzed with bidirectional fitting relative to DMSO as the negative control and baseline of activity. Using a type of binding reporter, gain or loss-of-signal activity can be used to understand changes in the signaling as they relate to the gene VCAM1. Furthermore, this assay endpoint can be referred to as a primary readout, because this assay has produced multiple assay endpoints where this one serves a signaling function. To generalize the intended target to other relatable targets, this assay endpoint is annotated to the cell adhesion molecules intended target family, where the subfamily is Immunoglobulin CAM.
The levels of cell surface (or secreted, indicated by the prefix "s") biomarker endpoints were measured by ELISA. Overt cytotoxicity to cells in confluent adherent cultures (all systems other than the BT system) was assessed by measuring total protein levels using sulforhodamine B (SRB) staining in parallel cultures at the time of biomarker measurements, indicated as SRB endpoints. For proliferation assays for adherent cell types, individual cell types are cultured at sub-confluence and relative cell numbers quantified by SRB staining at time points optimized for each system (48 h: 3C and CASM3C systems; 72 h: BT and HDF3CGF systems; 96 h: SAg system). SRB was performed by staining cells with 0.1% SRB after fixation with 10% TCA and reading wells at 560 nm.Viability and proliferation of PBMC (T cells) was quantified by Alamar Blue reduction for the SAg and BT systems. For PBMC viability (referred to as PBMC Cytotoxicity within the assay endpoint names), cells were plated (75,000/well in a 96-well plate) and then chemical samples added for 1 h before addition of activators, SEB and TSST-1 (20 ng/mL final concentration each). Cells were incubated for 90 h. Then, Alamar Blue (20 uL/well) (Invitrogen, Cat DAL1100) was added for 6 h, and the plates were read with a fluorescence microplate reader at 546/580 nm (excitation/emission). For PBMC proliferation, cells were plated and activated as above but incubated for only 16 h prior to addition of Alamar Blue. Plates were read after 6 h.
On the technique in general: In an ELISA, binding on a coated surface is turned into a signal by an enzyme label.
As to `O=C1OC(=O)C2C3C=CC(C3)C12` (stereo not given), the result was inactive.

For the compound `CC(C)c1cccc(C(C)C)c1N1C(=O)c2ccc(O)cc2C1=O`, the AC50 – broadly, the concentration at which the activity in the assay is half-maximal – was 16.7 µM (active).

Regarding `COC(=O)c1ccccc1O`, the outcome was inactive. On the same count and under the same terms, next, `O=P(OC(CCl)CCl)(OC(CCl)CCl)OC(CCl)CCl`: “inactive”. For the compound `COc1ccc2sc(C(=O)Nc3nnn[nH]3)c(OC(C)C)c2c1`, the AC50 is 23.7 µM (active). For `C=CC(=C)CCC=C(C)C`, the outcome was inactive. The same measure, in the same setting: the same measure for `CC(C)CC(C)(O)C#CC(C)(O)CC(C)C` (stereo not given): “inactive”; for `COC(=O)CC(=O)OC`: “inactive”; for `CC(C)=CCC/C(C)=C/CO`: “inactive”.

As to `CC/C(=C\C(=N/O)C(N)=O)C(C)[N+](=O)[O-]` (stereo not given), the AC50 was 20 µM (active).

For `Cc1ccc(C)c(O)c1`, the result was inactive. On to `O=C(O)c1cccc(Oc2ccccc2)c1`, for which the result was inactive.

In the case of `Cc1ccc(N)cc1O`, the outcome was inactive. Still for that read-out and setting: next, `O=C1CCC(N2C(=O)c3ccccc3C2=O)C(=O)N1` (stereo not given): “inactive”; `O=C(NS(=O)(=O)/C=C/c1ccccc1)c1ccc(F)cc1Cl`: “inactive”; `CCCCC(CC)COC(=O)c1ccc(C(=O)OCC(CC)CCCC)cc1` (stereo not given): “inactive”.

In the case of `CCc1cc(SCc2sc(-c3ccc(C(F)(F)F)cc3)nc2CN2CCN(c3ccc(OC)cc3)CC2)ccc1OCC(=O)O`, the AC50 is 27.7 µM (active). In the case of `CC(C)=CCCC(C)=CC=O`, the outcome was inactive. On the same count and under the same terms, next, `O=C(O)CC(O)C(=O)O` (stereo not given): “inactive”; `CN(C)c1ccc(Cc2ccc(N(C)C)cc2)cc1`: “inactive”; `Cn1c(=O)c2c(ncn2C)n(C)c1=O`: “inactive”. Same read-out and setting: next, `Cc1ccc(S(=O)(=O)O)cc1C`: “inactive”. In the case of `CCCCCCc1ccc(O)cc1O`, the AC50 is 34.3 µM (active).

`CCCCCCCCO`: the result was inactive. Still for that read-out and setting: next, `CCN(C(=O)c1cc(C)cc(OC[C@H](C)Nc2ccncc2)c1)C(C)C`: “inactive”; `CCn1nc(Cc2ccccc2)cc1C1CCN(C[C@H]2C[C@H](N(C)[C@@H](C(=O)O)C(C)C)C[C@@H]2c2cccc(F)c2)CC1`: “inactive”.

`On1ccccc1=S`: the AC50 was 24.7 µM (active).

On to `CC(C)CCCCCCOC(=O)c1ccc(C(=O)OCCCCCCC(C)C)c(C(=O)OCCCCCCC(C)C)c1`, for which the result was inactive.

Consider `CC1(C)C(=O)N(Br)C(=O)N1Br`, for which the outcome was inactive. The same measure, in the same setting: the same measure for `COCCOCCOCCOC`: “inactive”; for `CC(C)(O)c1coc(S(=O)(=O)NC(=O)Nc2c3c(cc4c2CCC4)CCC3)c1`: “inactive”. For `CCCCCCCCCCCCCCCO`, the AC50 is 15.4 µM (active). Still for that read-out and setting: next, `CNS(=O)(=O)c1cc(C(=O)N2CCC(CCN3C4CCC3CC(n3c(C)nc5ccccc53)C4)(c3cccc(F)c3)CC2)c(Cl)cc1F` (stereo not given): 13.5 µM (active).

For `Fc1ccccc1[C@@H](F)COC1CCC(Nc2ncnc3[nH]ncc23)CC1` (stereo not given in full), the result was inactive. The same measure, in the same setting: next, `Nc1nc2ncc(CNc3ccc(C(=O)N[C@@H](CCC(=O)O)C(=O)O)cc3)nc2c(=O)[nH]1`: “inactive”; `CCNc1ccccc1`: “inactive”; `CC(C)CCO`: “inactive”.

As for `Cn1c(=O)cc(Oc2ccc(F)cc2F)c2cnc(NCC(C)(C)O)nc21`, the outcome was inactive.

Regarding `COc1ccc(/C=C/S(=O)(=O)NC(=O)c2ccc(C)cc2Cl)cc1`, the outcome was inactive. The same measure, in the same setting: the same measure for `C1N2CN3CN1CN(C2)C3`: “inactive”.

(Values after PubChem BioAssay (EPA / NIEHS).)
